Test systems include EKVX NSCLC; SN12C renal; UO-31 renal; TK-10 renal; ACHN renal; CAKI-1 renal; A498 renal; CCRF-CEM leukemia; MOLT-4 leukemia; SR leukemia; RPMI-8226 leukemia; OVCAR-8 ovarian; OVCAR-5 ovarian; OVCAR-4 ovarian; SK-OV-3 ovarian; IGROV1 ovarian; OVCAR-3 ovarian; HS 578T breast; NCI/ADR-RES ovarian; SK-MEL-2 melanoma.
Common to all, as to assay: NCI-60 one-dose screen, 48 h (100 = growth as untreated, 0 = no growth, -100 = all killed)
Common to all, as to conditions: 10 µM

Compounds without any hit were thinned out: in the full panel of roughly 83,000, 20% have a hit.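 Method: cells in 96-well plates; compound added at one concentration; 48 h incubation; percent growth measured; values under 10 scored active.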 Values without a mark were called inactive. Calls of active or inactive are those of the source.

In the case of `CC(=O)[C@@]12O[C@](C)(c3ccccc3)O[C@@H]1CC1C3CCC4=CC(=O)CC[C@]4(C)C3CC[C@@]12C` (stereo partly drawn), the growth with EKVX NSCLC is 63.5%; in the test on SN12C renal it was 84%; with UO-31 renal, 51.6%; in the test with TK-10 renal, 88.2%; in the test on ACHN renal, 69.3%; in the test with CAKI-1 renal, 47.5%. Besides, the growth was 68.2% with A498 renal; 73.1% in the test on CCRF-CEM leukemia; 23.7% in the test on MOLT-4 leukemia; 32.1% with SR leukemia; 47.6% in the test on RPMI-8226 leukemia; 82.4% in the test on OVCAR-8 ovarian. In addition, the growth was 88.5% in the test on OVCAR-5 ovarian; 44% in the test with OVCAR-4 ovarian; 99.7% in the test with SK-OV-3 ovarian; 70.7% in the test with IGROV1 ovarian; 54.3% in the test with OVCAR-3 ovarian; 86.2% with HS 578T breast. The growth in the test with NCI/ADR-RES ovarian is 60.4%.

In the case of `CO[C@H]1CC(O[C@@H]2/C(C)=C/C[C@@H]3C[C@@H](C[C@]4(C=C[C@H](C)[C@@H](C5CCCCC5)O4)O3)OC(=O)[C@@H]3C=C(C)[C@@H](O)[C@H]4OC/C(=C\C=C\[C@@H]2C)[C@]43O)O[C@@H](C)C1O[C@H]1C[C@H](OC)[C@@H](O)[C@H](C)O1` (stereo partly drawn), the growth with EKVX NSCLC was -94.3% (active); in the test on SN12C renal, -79.1% (active); in the test on UO-31 renal it was -98.4% (active); in the test on TK-10 renal, -85.5% (active); in the test with ACHN renal it was -100% (active); in the test on CAKI-1 renal, -94.6% (active). The growth was -80.3% (active) with A498 renal; -44.1% (active) with CCRF-CEM leukemia; -58.2% (active) in the test with MOLT-4 leukemia; -52.8% (active) with SR leukemia; -25.1% (active) in the test with RPMI-8226 leukemia; -25.9% (active) in the test with OVCAR-8 ovarian. The growth is -65.3% (active) with OVCAR-5 ovarian; -46.8% (active) in the test with OVCAR-4 ovarian; -84.1% (active) in the test with SK-OV-3 ovarian; -54.7% (active) in the test on IGROV1 ovarian; -96.9% (active) in the test on OVCAR-3 ovarian; -40.4% (active) in the test with HS 578T breast. Besides, the growth in the test on NCI/ADR-RES ovarian is -65.1% (active).

With `COc1ccc(-c2nn(-c3cccc(Cl)c3)cc2C=C(C#N)C#N)cc1`, the growth in the test with SK-MEL-2 melanoma is -39.4% (active); in the test with SN12C renal, 10.4%; in the test with UO-31 renal, 11.9%; with TK-10 renal, -3.05% (active); in the test on ACHN renal it was 9.38% (active); with CCRF-CEM leukemia, -27.3% (active). For the same compound, the growth was -45.9% (active) in the test on MOLT-4 leukemia; -61.6% (active) in the test on SR leukemia; 24.2% in the test on OVCAR-8 ovarian; 29% with OVCAR-5 ovarian; 7.22% (active) with OVCAR-4 ovarian; -0.205% (active) in the test with SK-OV-3 ovarian. Also, the growth in the test with IGROV1 ovarian was 12.2%; in the test with OVCAR-3 ovarian it was -23.6% (active); in the test on HS 578T breast, 24.5%; in the test with NCI/ADR-RES ovarian it was 2.52% (active).

In the case of `CC(=O)Nc1ccc(S(=O)(=O)N/N=C(\C)c2ccc(C)cc2C)cc1`, the growth in the test on SK-MEL-2 melanoma is 93.1%; in the test on SN12C renal, 110%; in the test on TK-10 renal it was 108%; in the test with ACHN renal, 95.3%; in the test with A498 renal, 112%; with CCRF-CEM leukemia it was 103%. Moreover, the growth with MOLT-4 leukemia was 97.7%; in the test with SR leukemia, 113%; in the test on RPMI-8226 leukemia, 104%; with OVCAR-8 ovarian, 98.5%; in the test on OVCAR-5 ovarian it was 98.4%; with OVCAR-4 ovarian, 102%. Also, the growth is 98.5% in the test on SK-OV-3 ovarian, 111% with OVCAR-3 ovarian and 112% in the test with NCI/ADR-RES ovarian.

In the case of `CCc1c2c(nc3ccc(OC(=O)N4CCC(N5CCCCC5)CC4)cc13)-c1cc3c(c(=O)n1C2)COC(=O)[C@]3(O)CC`, the growth is 67.2% in the test on EKVX NSCLC; 16.2% in the test with SN12C renal; 11.6% in the test on UO-31 renal; 81.6% with TK-10 renal; 1.66% (active) with ACHN renal; -17.4% (active) in the test on CAKI-1 renal. Moreover, the growth in the test with A498 renal is 9.23% (active); in the test on CCRF-CEM leukemia it was 5.44% (active); in the test on MOLT-4 leukemia, -20.6% (active); with SR leukemia it was 1.34% (active); in the test with RPMI-8226 leukemia, 60.8%; with OVCAR-8 ovarian, 28.1%. Further, the growth in the test with OVCAR-5 ovarian was 70.4%; with OVCAR-4 ovarian it was 62.4%; with SK-OV-3 ovarian it was 25.9%; in the test on IGROV1 ovarian, 49.9%; in the test on OVCAR-3 ovarian, 33%; in the test with HS 578T breast, 102%. For the same compound, in the test on NCI/ADR-RES ovarian, the growth was 24.5%.

For `CC(=O)O[C@@]12CO[C@@H]1C[C@H](O)[C@@]1(C)C(=O)[C@H](O)C3=C(C)[C@@H](OC(=O)[C@H](O)[C@@H](NC(=O)OC(C)(C)C)c4ccccc4)C[C@@](O)([C@@H](OC(=O)c4ccccc4)C12)C3(C)C` (stereo partly drawn), the growth was 59% in the test with EKVX NSCLC; 56.3% with SN12C renal; 33.5% with UO-31 renal; 42.1% in the test on TK-10 renal; 56.9% in the test on ACHN renal; 4.8% (active) in the test on CAKI-1 renal. For the same compound, the growth in the test on A498 renal is 22.6%; in the test on CCRF-CEM leukemia it was 29.9%; in the test on MOLT-4 leukemia it was 25.4%; with SR leukemia, 11.1%; with RPMI-8226 leukemia, 25.4%; with OVCAR-8 ovarian it was 38.4%. Also, the growth in the test on OVCAR-5 ovarian was 40.1%; with OVCAR-4 ovarian, 58%; in the test with SK-OV-3 ovarian, 47.3%; with IGROV1 ovarian, 39.2%; in the test with OVCAR-3 ovarian, 7.26% (active).

Regarding `CC(C)C[C@H](NC(=O)Cn1cccc(CNC(=O)c2ccccc2)c1=O)B(O)O`, the growth in the test on SK-MEL-2 melanoma was 7.34% (active); with UO-31 renal, 50.9%; in the test on TK-10 renal it was 16.8%; in the test on ACHN renal it was 24.5%; in the test on A498 renal, -12.2% (active); with CCRF-CEM leukemia, 2.66% (active). Further, the growth was -7.9% (active) in the test with MOLT-4 leukemia; 16.4% in the test with SR leukemia; 0.606% (active) in the test on RPMI-8226 leukemia; 54.4% with OVCAR-8 ovarian; 38.8% with OVCAR-5 ovarian; 36.7% in the test with OVCAR-4 ovarian. In addition, the growth is 58.5% in the test on SK-OV-3 ovarian; 51.5% in the test on IGROV1 ovarian; -43.2% (active) in the test on OVCAR-3 ovarian; 16.6% in the test on HS 578T breast; 103% in the test on NCI/ADR-RES ovarian.

In the case of `Cc1nn(-c2ccccc2)c2nc(Cl)c(C=O)c(-c3ccccc3)c12`, the growth with SK-MEL-2 melanoma was 114%; in the test with SN12C renal, 98.2%; in the test with UO-31 renal, 48.1%; in the test on TK-10 renal, 113%; with ACHN renal, 114%; in the test on A498 renal, 78.6%. For the same compound, the growth was 36.3% in the test with CCRF-CEM leukemia; 99.9% with OVCAR-8 ovarian; 99.8% with OVCAR-5 ovarian; 102% in the test on OVCAR-4 ovarian; 116% with SK-OV-3 ovarian; 106% in the test with OVCAR-3 ovarian. Moreover, the values for the growth in the test on HS 578T breast and with NCI/ADR-RES ovarian were 112% and 82.8%, respectively.

Regarding `COC(=O)c1c[nH]c2cc(OC(C)C)c(OC(C)C)cc2c1=O`, the growth with EKVX NSCLC is 98.8%; in the test with SN12C renal, 108%; in the test with UO-31 renal it was 84%; in the test on TK-10 renal it was 113%; in the test with ACHN renal, 100%; with CAKI-1 renal, 97.2%. For the same compound, the growth in the test on A498 renal is 103%; in the test on CCRF-CEM leukemia, 80.9%; in the test with MOLT-4 leukemia, 109%; in the test on SR leukemia, 97%; in the test with RPMI-8226 leukemia, 96.9%; with OVCAR-8 ovarian, 58.8%. Besides, the growth is 106% in the test on OVCAR-5 ovarian; 109% in the test with OVCAR-4 ovarian; 55.2% in the test on SK-OV-3 ovarian; 139% in the test with IGROV1 ovarian; 113% in the test with OVCAR-3 ovarian.

The values are drawn from PubChem BioAssay (NCI).
